According to PubChem BioAssay AID1835 (Johns Hopkins Ion Channel Center, 2009):
In all, about 2,400 compounds went through this assay and about 750 (31%) were called active.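 The calls were made as follows: active = median signal gain over dofetilide-blocked control wells reaching their mean plus 3 SD, so readout 1 at least 0; inactive = the rest.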 Some of the results follow.

The compounds below were run against Voltage-gated inwardly rectifying potassium channel KCNH2 (Homo sapiens) (UniProt Q12809) (assay: modulators restoring hERG flux under dofetilide – cell-based, thallium flux, duplicate retest, dofetilide IC70, confirmation (AID 1835)). Details: hERG cell line, FluxOR thallium flux, dofetilide-blocked; at 10 µM; active compounds read high.
Sequence of Voltage-gated inwardly rectifying potassium channel KCNH2 (Homo sapiens) (Q12809 whole entry, looked up): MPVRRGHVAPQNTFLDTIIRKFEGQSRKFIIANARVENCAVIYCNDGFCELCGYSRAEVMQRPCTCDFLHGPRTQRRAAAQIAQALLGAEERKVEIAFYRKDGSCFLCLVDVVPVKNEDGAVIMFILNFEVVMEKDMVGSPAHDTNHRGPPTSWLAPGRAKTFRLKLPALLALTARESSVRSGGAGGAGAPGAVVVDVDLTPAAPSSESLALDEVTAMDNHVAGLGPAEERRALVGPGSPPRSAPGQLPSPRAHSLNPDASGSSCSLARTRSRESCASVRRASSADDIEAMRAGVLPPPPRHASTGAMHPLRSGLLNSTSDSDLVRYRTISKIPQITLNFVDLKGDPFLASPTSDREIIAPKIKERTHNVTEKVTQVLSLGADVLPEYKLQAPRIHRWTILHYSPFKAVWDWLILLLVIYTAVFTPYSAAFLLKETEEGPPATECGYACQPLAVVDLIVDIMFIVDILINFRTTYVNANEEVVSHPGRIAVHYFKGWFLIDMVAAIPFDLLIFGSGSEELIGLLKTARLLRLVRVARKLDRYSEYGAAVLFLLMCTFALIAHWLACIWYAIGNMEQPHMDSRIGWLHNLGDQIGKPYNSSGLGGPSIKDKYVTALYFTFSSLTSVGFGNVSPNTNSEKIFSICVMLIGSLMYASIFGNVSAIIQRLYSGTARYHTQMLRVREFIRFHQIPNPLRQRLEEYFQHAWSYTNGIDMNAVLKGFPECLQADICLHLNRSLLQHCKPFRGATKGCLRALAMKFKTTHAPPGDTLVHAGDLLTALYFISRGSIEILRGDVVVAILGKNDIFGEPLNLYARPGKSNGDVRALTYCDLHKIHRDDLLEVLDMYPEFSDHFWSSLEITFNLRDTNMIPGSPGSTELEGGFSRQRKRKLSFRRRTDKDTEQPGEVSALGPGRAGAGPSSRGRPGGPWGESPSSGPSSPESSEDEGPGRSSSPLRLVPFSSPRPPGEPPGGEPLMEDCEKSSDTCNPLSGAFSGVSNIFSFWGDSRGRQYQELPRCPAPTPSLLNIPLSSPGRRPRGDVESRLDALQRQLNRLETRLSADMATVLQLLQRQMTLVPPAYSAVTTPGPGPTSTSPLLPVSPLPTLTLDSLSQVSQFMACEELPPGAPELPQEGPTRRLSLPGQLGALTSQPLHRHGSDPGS

SMILES | activity increase over dofetilide control, less the hit threshold
Oc1c(Cl)cc(Cl)cc1Sc1cc(Cl)cc(Cl)c1O | 76% (active)
Cc1ccc2cc(CCNC(=O)C(=O)c3c(C)[nH]c4ccccc34)c(=O)[nH]c2c1 | -20% (inactive)
O=C(C[n+]1ccccc1)N/N=C/c1ccc(Cl)c(Cl)c1 | -13% (inactive)
O=C(COc1ccc(Cl)cc1)N1CCN(Cc2ccc3c(c2)OCO3)CC1 | -17% (inactive)
CCOC(=O)c1c(N2C(=O)Nc3ccccc3N2O)n[nH]c1-c1cccc(Cl)c1 | -4% (inactive)
CCC1CCc2c(sc(NC(=O)C3CC=CCC3C(=O)O)c2C#N)C1 (configuration not stated) | 2% (active)
Cc1nn(-c2ccc(Cl)nn2)c(=O)c2ccccc12 | -12% (inactive)
Cc1ccc(N2C(=O)c3ccccc3C2(O)c2ncc[nH]2)cc1 (configuration not stated) | -18% (inactive)
COc1ccc(/C=N/NC(=O)C(=O)N2CCCC2)cc1 | -4% (inactive)
O=C(Nc1ncc(Cc2ccc(C(F)(F)F)cc2)s1)c1ccc(-c2cccc([N+](=O)[O-])c2)o1 | -14% (inactive)
Cc1nnc(N2C(=O)C(=O)/C(=C(\O)c3ccc4c(c3)CC(C)O4)C2c2ccccc2)s1 (configuration not stated) | -7% (inactive)
Cc1ccc(C)c(N2CCN(S(=O)(=O)c3ccc(-c4ccc(=O)[nH]n4)o3)CC2)c1 | -11% (inactive)
O=C(NC(=S)NNC(=O)[C@H]1C[C@@H]1c1ccccc1)c1cccc(F)c1 | -14% (inactive)
CCC1CCCCN1C(=S)NC(=O)c1cccs1 (configuration not stated) | 4% (active)
Cc1c(-c2ccccc2)sc2nc[nH]c(=S)c12 | 52% (active)
CCN1C(=O)/C(=C\c2ccc(-c3cccc(C(=O)OC)c3)o2)SC1=Nc1ccc(C(=O)O)cc1 | -3% (inactive)
CC1Cc2ccccc2N1C(=S)NC(=O)c1ccc(Cl)cc1Cl (configuration not stated) | 55% (active)
Cc1cc(C)cc(-n2ncc3c2CCCC3NC(=O)c2csnn2)c1 (configuration not stated) | 58% (active)
O=C(/C=C/Nc1ccccc1)C(F)(F)F | -14% (inactive)
Cc1c(Cl)cccc1NC(=S)N=Nc1c(O)n(CN2CCOCC2)c2ccccc12 | 18% (active)
O=C(NC(=S)N1CCN(c2ccc(Cl)cc2[N+](=O)[O-])CC1)c1cccs1 | 12% (active)
Cn1ncc2c(NNC(=O)Cc3ccccc3)ncnc21 | -13% (inactive)
COC(=O)C1=NN(C(=O)c2cccc(Br)c2)C(O)(c2ccc(Cl)cc2)C1 (configuration not stated) | 86% (active)
COc1cc(S(=O)(=O)n2cnc(C)c2)ccc1Cl | -20% (inactive)
CCCCNC(=S)NC(=O)c1ccc([N+](=O)[O-])cc1 | -4% (inactive)
COc1ccc(N2CC(C(=O)OCC(=O)Nc3ccccc3C)CC2=O)cc1 (configuration not stated) | -5% (inactive)

SMILES | activity increase over dofetilide control, less the hit threshold
O=C(Nc1ccsc1C(=O)O)c1ccccc1Cl | -16% (inactive)
CC1Cc2cc(S(=O)(=O)NCc3ccccc3)ccc2N1C(=O)C1CCC1 (configuration not stated) | -22% (inactive)
Cc1cccc(/N=C/c2sc3ccccc3c2O)n1 | -13% (inactive)
COc1cccc2cc(-c3nc4ccccc4[nH]3)c(=O)oc12 | -24% (inactive)
COc1ccc(-c2csc(NC(=S)NC(=O)c3ccco3)n2)cc1Br | -17% (inactive)
O=c1c2cc(Br)ccc2nc(-c2cccc(Cl)c2)n1O | 102% (active)
O=C1CC(O)(C(F)(F)F)Oc2c1ccc1ccccc21 (configuration not stated) | 13% (active)
CCn1c(=S)[nH]c2sc3c(c2c1=O)CCCCC3 | 107% (active)
COc1ccc2nc(N3CCCCC3)c(/C=C3\SC(=S)NC3=O)cc2c1 | 3% (active)
Cc1ccc(C)c(/C=C/C(=O)c2ccccc(=O)c2O)c1 | -3% (inactive)
Cc1cccc(C(=O)NNC(=S)NC(=O)c2ccccc2)c1 | -20% (inactive)
COC(=O)c1c(NC(=O)CN2CCOCC2)sc2c1CCC(C)C2 (configuration not stated) | -13% (inactive)
N#C/C(=N\Nc1ccccc1F)c1nc(-c2ccccc2)cs1 | -14% (inactive)
CC1(C)Cc2c(sc3[nH]c(=S)n(Cc4ccccc4)c(=O)c23)CO1 | -10% (inactive)
C=CCNC(=O)c1ccccc1NC(=O)COc1ccc(OC)cc1 | -2% (inactive)
Cc1ccc(-c2n[nH]c(=S)nc2-c2ccc(C)cc2)cc1 | 13% (active)
Cc1nn(-c2ccc(Cl)cc2)c2sc(C(=O)c3c(N)n(C)c(=O)n(C)c3=O)cc12 | 67% (active)
O=C(NC(=S)Nc1ccc(N2CCCCC2)cc1)c1ccco1 | 45% (active)
CS(=O)(=O)N1CCN(c2ccccc2NC(=O)Nc2cccc(Cl)c2)CC1 | -16% (inactive)
COc1cc(S(=O)(=O)NCC2COCCO2)ccc1-n1cnnn1 (configuration not stated) | -17% (inactive)
Cc1nc(NCc2cccnc2)c2c3c(sc2n1)CC(C)CC3 (configuration not stated) | 55% (active)
CCN(CCCn1c(=S)[nH]c2ncccc2c1=O)c1ccccc1 | -2% (inactive)
COc1ccc(NC(=O)c2ccc(NC3=NC4CS(=O)(=O)CC4S3)cc2)cc1 (configuration not stated) | -17% (inactive)
COC(=O)c1c(NS(=O)(=O)c2ccc3ccccc3c2)sc2c1CCCC2 | 29% (active)
N#Cc1cc(-c2ccccc2)nnc1Oc1ccccc1 | -1% (inactive)
CC(C)(C)OC(=O)C(Cl)(C(=O)OC(C)(C)C)c1ccc2nnnn2n1 | -27% (inactive)
